High-throughput results from PubChem.
A selection: hits, their analogues and other compounds. The true share with any hit is near 0.9%.
L3MBTL1 block = blocks human L3MBTL1; actives 0.66% (n = 230,000); Potency, µM (highest dose often 57.1 µM), for the others: top-dose activity, negative = inhibition, actives largely listed as inhibitors; AID 485360; AlphaScreen L3MBTL1–H3K9me1 peptide binding; note: potency is the fitted concentration of half-maximal effect; nearly all actives have a fitted effect of over 60% in size
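AlphaScreen assay: L3MBTL1 (50 nM final) was preincubated 30 min at room temperature with biotinylated H3(1-15)K9me1 peptide (75 nM final), then 30 min with library compounds; streptavidin donor and nickel chelate acceptor beads (10 ug/mL final) added, 30 min dark.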
B2AR arrestin = recruits beta-arrestin to the human beta2-adrenergic receptor | P07550 | beta-arrestin recruitment to beta2AR, cell-based reporter | Potency, µM (titrated, usually from 46.1 µM), for the others: at the highest dose activation, actives largely listed as activators | actives 0.02% (n = 330,000) | AID 492947;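 note: potency is the fitted concentration of half-maximal effect; 0% = DMSO controls and full agonism = EC100 isoproterenol or metaproterenol; nearly all actives have a fitted effect of over 65% in size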
Six1-Eya2 inh = blocks human Six1 binding to Eya2; Q15475+O00167; AlphaScreen GST-Six1/His-Eya2 binding, biochemical; stronger effect = lower value; activity change, % (concentration not given with the values); actives 0.56% (n = 360,000); in the data active = activity change below about -65%; inconclusive = mostly about -30% to -63%
Target sequence (O00167 whole entry, looked up): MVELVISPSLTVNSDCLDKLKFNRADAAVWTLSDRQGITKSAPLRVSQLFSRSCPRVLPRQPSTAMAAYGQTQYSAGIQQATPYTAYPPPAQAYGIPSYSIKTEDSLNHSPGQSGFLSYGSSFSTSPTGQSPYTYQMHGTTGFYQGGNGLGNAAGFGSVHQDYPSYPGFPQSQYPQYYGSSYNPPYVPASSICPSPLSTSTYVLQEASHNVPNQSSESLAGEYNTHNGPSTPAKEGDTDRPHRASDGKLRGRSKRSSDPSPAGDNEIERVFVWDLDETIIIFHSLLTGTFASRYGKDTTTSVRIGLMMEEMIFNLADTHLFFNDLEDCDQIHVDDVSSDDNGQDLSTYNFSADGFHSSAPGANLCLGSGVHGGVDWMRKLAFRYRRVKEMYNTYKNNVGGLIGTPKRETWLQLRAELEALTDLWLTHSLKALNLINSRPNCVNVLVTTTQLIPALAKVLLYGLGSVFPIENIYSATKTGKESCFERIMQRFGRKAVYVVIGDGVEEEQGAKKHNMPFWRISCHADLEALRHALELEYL
Target sequence (Q15475 whole entry, looked up): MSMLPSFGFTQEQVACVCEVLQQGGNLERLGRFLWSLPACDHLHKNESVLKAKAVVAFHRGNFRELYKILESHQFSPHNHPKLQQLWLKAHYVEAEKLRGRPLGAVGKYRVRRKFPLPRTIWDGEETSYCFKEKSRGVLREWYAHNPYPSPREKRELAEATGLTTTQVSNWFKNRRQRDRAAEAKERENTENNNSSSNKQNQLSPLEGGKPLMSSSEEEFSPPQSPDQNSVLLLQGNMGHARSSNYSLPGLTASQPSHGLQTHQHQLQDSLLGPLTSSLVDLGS
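AlphaScreen with GST-Six1 and His-Eya2 (5X mix: 250 nM and 500 nM), glutathione donor and nickel acceptor beads; buffer 50 mM Tris pH 8.0, 300 mM NaCl, 1 mM TCEP; 1 h at 37 C in the dark.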
CtBP-E1A blk = CtBP/E1A binding inhibition | AlphaScreen GST-E1A/His-CtBP binding, 1536-well; stronger effect = lower value | activity change, % (test concentration not listed) | AID 651724 | actives 0.49% (n = 340,000); in the data active = activity change below about -65%; inconclusive = mostly about -30% to -63%
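GST-E1A and His-tagged CtBP (125 nM each as 5X stock) were preincubated with pin-transferred compound for 2 h at 37 °C in the dark, then glutathione donor and nickel acceptor beads were added for 1 h before AlphaScreen reading.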
Eya2 inh = blocks the phosphatase activity of human Eya2. recombinant Eya2, OMFP fluorescence dephosphorylation (OMFP is methylfluorescein phosphate). Potency, µM (titrated, usually from 76.9 µM), for inactives: at the highest dose activity, negative = inhibition, hits mostly inhibitors. actives 0.006% (n = 330,000). AID 488837; note: potency is the fitted concentration of half-maximal effect
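Eya2 (0.2 uM) preincubated 10 min at ambient with compound, then OMFP substrate added at 50 uM; 10 min reaction in 50 mM HEPES pH 7.5, 50 mM NaCl, 5 uM MgCl2, 0.05% BSA, 1 mM DTT. Fluorescence read at Ex 485/Em 525 nm.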
An asterisk follows results filed as active; ? = inconclusive; . = no result shown; [ ] = dose if it differs, or a comment. Unless noted, calls come from the whole dose curve; as a rule, active = well fitted curve in the direction sought with a large enough effect; inconclusive = small, poorly fitted or top-dose-only effect, or another doubt; inactive = no such curve, though single readings can be large; an effect the other way counts as inactive or inconclusive. Unless noted, % is set by controls: 0 for no effect and ±100 for the full control effect.

SMILES | L3MBTL1 block | B2AR arrestin | Six1-Eya2 inh | CtBP-E1A blk | Eya2 inh
O=C(NCC(=O)N1CCN(S(=O)(=O)c2cccs2)CC1)c1ccc(Cl)cc1 | 5.0% | 0.1% | 10.2 | 4.5 | 3.6%
O=C(Nc1cccc(C(=O)N2CCCC2)c1)C1CC1 | . | . | 1.1 | -8.6 | .
Cn1c2ccccc2c2nnc(SCC(=O)Nc3cccc(C(=O)O)c3)nc21 | . | 3.6% | -66.7* | ? | 2.6%
Oc1c(Cl)cc(Cl)cc1/C=N/NC(=S)NC1CC2C=CC1C2 (stereo unspecified) | 31.6µM* | 5.0% | ? | -82.3* | 1.5%
O=c1cc(O)c2ccc(O)cc2o1 | 8.8% | 0.1% | -15.8 | -5.0 | -12.7%
Cc1ccc(-c2ccc(/C=N\NC(=O)c3cc4c(ccc5ccccc54)o3)o2)cc1[N+](=O)[O-] | 8.2% | -1.4% | -1.6 | 2.8 | 9.7%
NC(=S)NN=Cc1nccc2c(C(F)(F)F)cccc12 | . | . | -74.8* | -71.8* | .
Cc1ccc(C(c2cc(Cl)c3cccnc3c2O)N2CCN(C)CC2)cc1 (stereo unspecified) | . | -0.5% | ? | -85.0* | -2.8%
COc1cc(NCCCC(C)N)c2ncccc2c1 (stereo unspecified) | -17.1% | 0.0% | ? | -70.1* | 10.7%
COC(=O)c1ccc(N2CCc3ccccc32)c([N+](=O)[O-])c1 | . | 0.0% | -70.1* | -29.4 | -15.7%
CCN(CC)CCCNc1nc2ccccc2c2[nH]c3ccc(OC)cc3c12 | . | . | ? | -74.8* | .
CCOC(=O)C1=C(C)N=c2s/c(=C/c3cccc([N+](=O)[O-])c3O)c(=O)n2C1c1ccccc1 (stereo unspecified) | . | 0.3% | -70.9* | -79.9* | -4.8%
CN1C(=O)S/C(=C/c2cccn2-c2cccc(C(=O)O)c2)C1=O | ? | 0.0% | -4.1 | -11.6 | 3.9%
COC(CN(C)S(=O)(=O)c1cc2c3c(c1)CCN3C(=O)CC2)OC | . | 0.2% | 4.5 | -10.8 | 5.2%
Cc1ccc2c(c1C)NC(C(=O)O)C1CC=CC21 (stereo unspecified) | 5.01µM* | 0.3% | -25.6 | -5.7 | -1.2%
Cc1c(O)ccc(/C=N/Nc2nc(-c3cccnc3)nc3ccccc23)c1O | -14.6% | 0.6% | -68.1* | . | 4.2%
Cc1ccc(/C=C/S(=O)(=O)NCC(=O)OCC(=O)Nc2ccc(C(=O)N(C)C)cc2)cc1 | 2.5% | -0.2% | -8.9 | -90.8* | 8.8%
O=C(NCCC1=CCCCC1)C(=O)NCc1ccccc1 | -17.3% | -0.7% | -4.9 | 4.1 | -3.1%
O=C(NNc1ccc(Cl)cc1)c1c(F)cccc1Cl | 1.2% | -0.5% | -4.9 | -1.9 | 11.8%
Cn1c(=S)c2[nH]c(SCCN)nc2n(C)c1=O | . | . | ? | -29.6 | .
CCCC(=O)NC(=S)Nc1ccc(S(=O)(=O)N2CCc3ccccc32)cc1 | . | . | -14.0 | -8.0 | .
O=C(N/N=C/c1ccc(-c2ccc(Cl)c(C(=O)O)c2)o1)c1cc2c(ccc3ccccc32)o1 | . | -0.3% | ? | -85.5* | -0.2%
O=C(Nc1ccccc1F)c1ccc(O)c2ncccc12 | 28.2µM* | 10.6% | . | . | -4.3%
O=C(/C=C/c1ccco1)N1CCc2ccccc21 | -26.8% | 0.2% | -5.1 | 7.6 | 5.3%
C/C(=N\Nc1nnc(C)c(=O)[nH]1)C(=O)O | 11.8% | -0.3% | -89.2* | -87.2* | -10.2%
SMILES | L3MBTL1 block | B2AR arrestin | Six1-Eya2 inh | CtBP-E1A blk | Eya2 inh
CC1C(=NO)C(C)C(c2ccc(N(C)C)cc2)NC1c1ccc(N(C)C)cc1 (stereo unspecified) | 25.1µM* | 0.4% | 0.0 | 7.4 | -9.6%
O=Cc1ccc2ccc3cccnc3c2n1 | . | 0.0% | -68.6* | -93.4* | 0.2%
CN(C)c1ccc(NC2=C(Cl)C(=O)c3ccccc3C2=O)cc1 | 15.8µM* | -1.8% | ? | -20.3 | -15.2%
O=C(N/N=C/c1ccccc1O)c1ccc2c(c1)OCO2 | . | 2.7% | ? | -78.1* | 14.9%
COc1ccccc1NC(=O)C1=C(C)NC2=C(C(=O)CC(c3ccc(OC)c(OC)c3)C2)C1c1coc2ccccc2c1=O (stereo unspecified) | -5.2% | 3.7% | -78.4* | -20.4 | -10.7%
CC1(C)CC(=O)C(N=Nc2cc(S(=O)(=O)N3CCOCC3)ccc2Cl)=C(O)C1 | 31.6µM* | -0.9% | 2.2 | 0.3 | -10.9%
C/C(=N\NC(=S)NCc1ccccc1)c1ccccc1 | -5.3% | 3.3% | -12.8 | -27.3 | -1.9%
CC1=C/C(=N\NC(=S)NCc2ccccc2)CC1 | -15.2%[11.4 µM] | 7.08µM* | -11.6 | -5.0 | -9.5%
Cc1cccc(NC(=O)C2CC3CCC2C3)c1C (stereo unspecified) | . | . | 22.5 | 6.8 | .
CCS(=O)(=O)c1ccc(OC)c(N=Nc2ccc(O)c3ncccc23)c1 | . | 0.0% | -91.6* | -96.3* | -7.2%
CC(=O)C1CCC2C3CC=C4N(C)C(=O)CCC4(C)C3CCC12C (stereo unspecified) | . | . | 7.7 | -3.5 | .
Cc1ccn(CC(=O)N/N=C/c2cc([N+](=O)[O-])ccc2O)n1 | ? | -0.3% | -89.8* | -93.1* | 2.5%
COc1ccc(CC(=O)Nc2nc3ccccc3[nH]2)cc1 | 61.4% | 0.8% | 3.0 | 7.6 | 11.3%
Nc1c(Cl)ncnc1N/N=C/c1ccccn1 | 7.94µM* | -0.5% | -87.0* | -86.3* | -5.2%
COc1cc(NS(=O)(=O)c2ccc(NC(=S)NC(=O)c3ccc(F)c(F)c3)cc2)nc(OC)n1 | . | 0.0% | -5.3 | -5.5 | 2.1%
CC(=O)C(=Nc1ccccc1Cl)NNc1ccc(Cl)cc1 | ? | 2.7% | -72.9* | ? | -6.6%
Cc1c(C(c2ccc(F)cc2)c2c(C)n(C)n(-c3ccccc3)c2=O)c(=O)n(-c2ccccc2)n1C | 1.5% | -0.1% | 1.9 | . | -8.4%
COc1ccccc1NC(=O)CSc1nccn1Cc1ccccc1 | . | -0.2% | -6.3 | -1.4 | -1.2%
CC(=NNC(=S)Nc1ccccc1Cl)c1ccccn1 | . | . | -90.1* | -66.1* | .
Nc1c(S(=O)(=O)c2cccs2)c2nc3ccccc3nc2n1/N=C/c1cccc(O)c1 | 2.1% | 0.0% | -87.5* | -92.5* | 16.0%
Cc1cc(C(=O)N/N=C/c2cc(Cl)cc([N+](=O)[O-])c2O)c2ccccc2n1 | ? | 0.8% | -88.7* | -90.9* | -5.7%
CC(=O)Nc1cccc(C(=O)/C=C/c2ccco2)c1 | -6.0% | 0.4% | -2.6 | 4.1 | -6.1%
COc1ccc(O)c(/C=N/NC(=S)Nc2cccc(S(=O)(=O)N(C)C)c2)c1 | 10µM* | 0.9% | -90.1* | -2.8 | 8.4%
COc1ccc2cc(C(=O)NCc3ccco3)c(=O)oc2c1 | -14.1%[11.4 µM] | -0.1% | -1.0 | -0.7 | -1.6%
O=C(CSc1nnc(C2CC2)n1-c1ccccc1)N1CCNC1=O | -2.1% | 0.5% | 11.0 | 24.1 | 9.7%
COCCNc1nnc(Cc2ccc(OC)c(OC)c2)c(=O)[nH]1 | . | -0.1% | 4.2 | 0.0 | 3.1%
O=C(N/N=C/c1cc([N+](=O)[O-])ccc1O)C1CCCCC1 | 5.9% | -1.2% | -73.9* | -72.7* | -0.3%
